The record followed here is the antibiotic and cytotoxicity screens of Wong et al. (2023).

The structures appear in SMILES notation. The campaign covered roughly 39,000 compounds. About 3,300 (8.5%) were called active. For the sample, actives were picked, then their nearest neighbours and some compounds at random.

This test deals with HepG2. Briefly: cytotoxicity call (relative viability < 0.9). The conditions noted are these: 10 µM.
Take `O=S(=O)(NCC[C@@H]1CC[C@@H](NS(=O)(=O)c2ccccc2Cl)[C@H](CO)O1)c1ccc(Cl)cc1`: the cytotoxicity call was “inactive”.
As for `COc1ccc(S(=O)(=O)Nc2ccc3c(c2)C(=O)N([C@@H](C)CO)C[C@@H](C)[C@@H](CN(C)Cc2ccc(C(F)(F)F)cc2)OCCCC[C@H](C)O3)cc1`, the cytotoxicity call was “inactive”.
The result for `Cl.NCCc1ccc(O)c(O)c1` reads “active”; that for `C[C@@H]1CN([C@H](C)CO)C(=O)c2cc(NS(C)(=O)=O)ccc2O[C@@H](C)CCCCO[C@@H]1CN(C)C(=O)c1ccncc1`, “inactive”.
As to `CC(=O)O[C@@H]1[C@@H]2C[C@@H]([C@H]1OC(C)=O)[C@@H]1C(=O)N(C)C(=O)[C@@H]21`, the cytotoxicity call is “active”.
As for `COCC#Cc1ccc2c(c1)O[C@@H](CN(C)S(=O)(=O)c1cccc(OC)c1)[C@H](C)CN([C@@H](C)CO)S2(=O)=O`, the cytotoxicity call is “inactive”.
The result for `CCC(=O)OC1C2CC3=C4CC(=O)OC(c5ccoc5)C4(C)CCC3C(C)(C2=O)C(CC(=O)OC)C1(C)C` (stereo unspecified) reads “inactive”; that for `CN1C(=O)c2cc(NC(=O)Cc3cccs3)ccc2OC[C@@H]2O[C@H](CC(=O)NCc3ccc(-c4ccccc4)cc3)CC[C@@H]21`, “active”.
In the case of `COc1ccc(NC(=O)Nc2ccc3c(c2)C(=O)N([C@H](C)CO)C[C@H](C)[C@@H](CN(C)Cc2ccc(C(F)(F)F)cc2)OCCCC[C@H](C)O3)cc1` it was “inactive”; in that of `NC(=O)[C@H]1[C@@H]2C(=O)O[C@@H](c3ccccc3)[C@@H](c3ccccc3)N2[C@@H](c2ccccc2OCCO)[C@]12C(=O)Nc1ccc(C#CC3=CCCCC3)cc12`, “active”; in that of `COc1ccccc1CNC(=O)C[C@@H]1C[C@@H]2c3cc(NC(=O)Cc4ccncc4)ccc3O[C@@H]2[C@@H](CO)O1`, “inactive”.
Regarding `Cc1ccc(S(=O)(=O)N(C)C[C@H]2OCCCC[C@@H](C)Oc3ccc(NC(=O)Nc4ccc(F)cc4)cc3C(=O)N([C@H](C)CO)C[C@H]2C)cc1`, the cytotoxicity call was “inactive”.
As to `COc1ccc(CN(C)C[C@@H]2OCCCC[C@H](C)Oc3ccc(NC(=O)CCC(F)(F)F)cc3C(=O)N([C@H](C)CO)C[C@@H]2C)cc1`, the cytotoxicity call was “inactive”.
Consider `C[C@@H]1CN([C@@H](C)CO)C(=O)CCCn2cc(nn2)CO[C@H]1CN(C)C(=O)Nc1ccc(N2CCCCC2)cc1`, for which the cytotoxicity call is “inactive”.
Take `C[C@H]1CCCCO[C@H](CN(C)C(=O)NC2CCCCC2)[C@@H](C)CN([C@@H](C)CO)C(=O)c2cc(NC(=O)c3ccccc3)ccc2O1`: the cytotoxicity call was “inactive”.
The result for `Cc1noc(C)c1S(=O)(=O)Nc1ccc2c(c1)C(=O)N([C@@H](C)CO)C[C@@H](C)[C@H](CN(C)S(C)(=O)=O)OCCCC[C@@H](C)O2` reads “inactive”.
In the case of `C[C@@H]1CCCCO[C@@H](CN(C)Cc2ccc(C(=O)O)cc2)[C@@H](C)CN([C@H](C)CO)C(=O)c2cc(NS(=O)(=O)c3cccs3)ccc2O1`, the cytotoxicity call is “inactive”.
The result for `Clc1ccc(C2=Nc3cccc4cccc(c34)N2)cc1` reads “inactive”.
The result for `NCCCC[C@H](NC(=O)[C@@H]1CCCN1C(=O)[C@@H]1CSSC[C@H](N)C(=O)N[C@@H](Cc2ccc(O)cc2)C(=O)N[C@@H](Cc2ccccc2)C(=O)N[C@@H](CCC(N)=O)C(=O)N[C@@H](CC(N)=O)C(=O)N1)C(=O)NCC(N)=O` reads “inactive”; that for `C[C@H]1CN([C@@H](C)CO)C(=O)Cc2cc(NS(=O)(=O)c3cccs3)ccc2O[C@H]1CN(C)Cc1ccc(Cl)c(Cl)c1`, “active”; that for `Cc1ccc(S(=O)(=O)N(C)C[C@H]2OCCCC[C@@H](C)Oc3ccc(NS(=O)(=O)c4ccc(Cl)cc4)cc3C(=O)N([C@H](C)CO)C[C@H]2C)cc1`, “inactive”.
